Shown are actives, neighbours in structure and some others; about 5.9% of the full set was active somewhere.
Rtt109 HAT inh: C. albicans Rtt109 histone acetyltransferase inhibition. AID 540336. purified Rtt109/Vps75, ThioGlo CoA-SH fluorescence, 4 h. inhibition, % at 34.9 µM. 330,000 compounds, 0.16% hits. Q5AAJ8;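 active = inhibition of at least 50% in every replicate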
rCAG RNA binder: binds r(CAG) RNA repeats | r(CAG) RNA repeat, TO-PRO-1 dye displacement fluorescence | inhibition, % at 3 µM | 370,000 compounds, 1.3% hits;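 active = inhibition above the plate cutoff, the mean of all test compounds on that plate plus 3 SD, cut at about 35% in these data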;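 also: higher means more dye released from RNA so lower well fluorescence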
ABHD5 PLIN5 PPI: blocks binding of human ABHD5 to perilipin-5. Q00G26+Q8WTS1. Split G. princeps luciferase complementation, luminescence, 4 h. inhibition, % at 4 µM. 360,000 compounds, 0.78% hits. AID 602281;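 active = inhibition above the mean inhibition across every tested compound plus 3 SD, cut at about 22% in these data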
LANA-H2B inh: blocks KSHV LANA binding to histone H2A/H2B; Q9QR71; cell-free LANA-H2A/H2B peptide, fluorescence polarization; inhibition, % (concentration not given with the values); 320,000 compounds, 0.6% hits; in the data active = inhibition mostly above about 10%, no sharp cut-off; inactive = mostly below about 6.7%
ALR H2O2 inh: human ALR oxidase inhibition via reduced H2O2 | AID 485317 | P55789 | 290,000 compounds, 3.8% hits | purified ALR, DTT oxidation, H2O2 HRP-luminol luminescence | inhibition, % (concentration not given with the values);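 active = mean replicate inhibition above about 79%, with every replicate also reaching it, limit read from the data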
Target sequence (P55789 whole entry, looked up): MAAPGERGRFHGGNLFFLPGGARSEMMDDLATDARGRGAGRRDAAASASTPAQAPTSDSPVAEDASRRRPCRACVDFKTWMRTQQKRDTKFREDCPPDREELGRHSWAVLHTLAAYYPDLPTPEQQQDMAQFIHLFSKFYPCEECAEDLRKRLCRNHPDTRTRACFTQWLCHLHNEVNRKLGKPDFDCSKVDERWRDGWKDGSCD
PRMT1 FP inh: PRMT1 (human) inhibition, primary screen; Q99873; recombinant PRMT1, activity-based probe fluorescence polarization; inhibition, % at 2.79 µM; 370,000 compounds, 1.3% hits;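 active = inhibition above about 21% made by adding two undisclosed values, limit read from the data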
Target sequence (Q99873 whole entry, looked up): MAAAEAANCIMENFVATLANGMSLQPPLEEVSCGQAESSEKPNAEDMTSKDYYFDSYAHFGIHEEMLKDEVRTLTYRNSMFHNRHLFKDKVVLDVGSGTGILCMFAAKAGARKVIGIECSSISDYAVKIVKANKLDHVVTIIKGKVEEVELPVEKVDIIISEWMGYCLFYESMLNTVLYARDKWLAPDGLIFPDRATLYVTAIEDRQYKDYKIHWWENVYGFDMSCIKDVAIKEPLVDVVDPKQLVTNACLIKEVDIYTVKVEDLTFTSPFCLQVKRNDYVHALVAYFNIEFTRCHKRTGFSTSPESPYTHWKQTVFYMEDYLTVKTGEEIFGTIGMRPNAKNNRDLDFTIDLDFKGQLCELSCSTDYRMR
Hits are given with their value; . = inactive; / = no result shown; + = active, no number; ! = a repeat was not active.

SMILES | Rtt109 HAT inh | rCAG RNA binder | ABHD5 PLIN5 PPI | LANA-H2B inh | ALR H2O2 inh | PRMT1 FP inh
CN(C)CCCN1c2ccccc2CCc2ccc(Cl)cc21 | . | . | . | 15.3 | . | .
CCc1nc2c(OCCc3cccc(OC)c3)cccn2c1N(C=O)Cc1ccc(OC)cc1 | / | . | . | / | / | .
O=c1cc(CO)oc(C(Nc2ccccn2)c2cccc(F)c2)c1O (stereo not given) | . | . | . | . | 98 | .
CCCCCCCCN1C(=O)[C@H](CC(=O)N2CCCC2)C[C@@]2(C(=O)OC)CC(C)(C)CC=C12 | / | . | . | / | / | .
O=C(O)c1cccc(Cn2c(Cl)c(/C=N/NC(=O)c3ccc(O)cc3)sc2=O)c1 | . | . | . | . | . | .
COc1cc(/C=N/NC(=O)c2cccc([N+](=O)[O-])c2)cc(OC)c1O | . | . | . | . | 98 | .
CC(Sc1nnc(-c2cccs2)n1-c1ccccc1)C(=O)NCc1ccco1 (stereo not given) | . | . | . | . | . | .
CC(C)(C)Cc1c(-c2cccc(Cl)c2)nc2ccc(Br)cn12 | / | . | . | / | / | .
C/C(=N\O)c1ccc2c3c([nH]c2c1)CCCC3 | . | . | . | . | 97 | .
CCOC(=O)[C@]12CCCC=C1N(CCCOC)C(=O)[C@@H]2CC(=O)NCCCN1CCCC1=O | / | . | / | / | / | .
CCCCN(CCCNc1ncnc2nc[nH]c12)c1ccccc1 | . | . | . | . | 93 | .
COCC(C)N=C1NN=C(c2ccc(NC(C)=O)cc2)CS1 (stereo not given) | . | . | . | . | 98.5 | .
CC(C(=O)NC1C(=O)N2C(C(=O)O)=C(CSc3nnnn3C)CSC12)n1cc(Br)cn1 (stereo not given) | . | . | . | . | . | .
Cc1csc2nc(CSc3ccc(Cl)cc3)cn12 | . | / | . | . | 92 | /
CCCS(=O)(=O)N1CCCC(C(=O)NCCN(CC)c2ccccc2)C1 (stereo not given) | . | . | . | . | 99 | .
Cc1ccc(NC(=O)CCCOc2ccccc2)cc1S(=O)(=O)N1CCOCC1 | . | . | . | 20 | / | .
CCOC(=O)c1ncn2c1CN(C)C(=O)c1cc(F)ccc1-2 | . | . | . | 29! | . | .
CCOc1ccc(-c2cc(C(=O)Nc3cccc(C(F)(F)F)c3)[nH]n2)c(C)c1 | / | . | . | / | / | .
COc1ccc(N=C2C(=O)Nc3ccccc32)cc1 | . | . | . | . | 86 | .
CCOC(=O)COn1c(-c2cccc(Cl)c2)nc2ccc([N+](=O)[O-])cc21 | . | . | . | . | . | .
CCNC(=O)N1CCN(c2ccc(N3CCN(Cc4ccccc4)[C@@H](C)C3)c(C)c2)[C@@H](C)C1 | / | . | / | / | / | .
CN(C)C(=S)c1ccc(N(C)C)cc1 | . | . | . | . | . | .
S=c1[nH]c(-c2ccccc2)cn1/N=C/c1ccncc1 | . | . | . | . | . | .
Cc1cc(NS(=O)(=O)c2ccccc2)cc(Cl)c1O | . | . | . | . | 99 | .
Cc1cc(N=Nc2ccc(Cl)cc2)cc(CN2CCCC2)c1O | . | . | . | . | 99.2 | .
SMILES | Rtt109 HAT inh | rCAG RNA binder | ABHD5 PLIN5 PPI | LANA-H2B inh | ALR H2O2 inh | PRMT1 FP inh
O=C(CSC1CCc2ccccc21)NNC(=O)Nc1ccc(Cl)cc1 (stereo not given) | / | . | / | / | / | .
COc1ccc(/C=N/NC(=O)c2cccnc2)cc1O | . | . | . | . | 88 | .
O=C1CC(N2CCN(c3ccc(Cl)cc3)CC2)C(=O)N1c1ccc(F)cc1 (stereo not given) | . | . | . | . | . | .
COC(=O)C1=C(C)N(Cc2ccccc2C(F)(F)F)C(=NCc2cc(OC)c(OC)c(OC)c2)NC1CCc1ccccc1 (stereo not given) | / | . | / | / | / | .
O=C(C(=O)c1ccc(O)c(O)c1)c1ccc(O)c(O)c1 | . | . | . | / | / | .
CC1CCN(C(=O)CSc2nc3ccccc3s2)CC1 | . | . | . | . | 99 | .
CCOC(=O)[C@@]12CN(C(=O)OC(C)(C)C)CC=C1N(Cc1ccc(OC)cc1)C(=O)[C@H]2CC(=O)N1CCN(C(=O)c2ccco2)CC1 | / | . | / | / | / | .
O=C(CN1C(=O)COc2ccccc21)c1ccc(Cl)cc1 | . | . | . | . | . | .
Cc1ccc(O)c(NC(=O)c2cccc(S(=O)(=O)N3CCCCC3)c2)c1 | . | . | . | . | . | .
CCn1c(C)nc2cc(C(=O)N/N=C/c3ccc(O)cc3)ccc21 | . | . | . | . | 99.1 | .
O=C(CSc1ccc2c(c1)OCCO2)Nc1ccc(Cl)cn1 | . | . | . | . | 88.6 | .
Cc1nn(Cc2cccc(C(=O)NN)c2)c(C)c1Cl | . | . | . | . | 97 | .
COc1ccc(-c2sc(NC(C)=O)nc2-c2ccccc2)cc1 | . | . | . | . | . | .
O=C(N[C@H](C(=O)N1CCC[C@H]1C(=O)NC1CCCC1)c1ccccc1)C1CC1 | / | . | / | / | / | .
CN(C)c1ccc(Cc2ccc(N(C)C)cc2)cc1 | . | . | . | / | / | .
Nc1[nH]c(N=NC(=O)c2ccc(F)cc2)c2ccccc12 | . | . | . | . | 98.8 | .
O=C(O)c1ccc(Nc2nc3ccccc3nc2NS(=O)(=O)c2cccs2)cc1 | . | . | . | . | . | .
O=[N+]([O-])c1ccc(CNc2cccc(Cl)c2)s1 | . | . | . | . | . | .
Cc1ccc2c(=O)cc(C(=O)NC3CCS(=O)(=O)C3)oc2c1C (stereo not given) | . | . | . | / | 98.2 | .
CC(C)C1=CC(=Nc2ccc(S(N)(=O)=O)cc2)C=C(C(C)C)C1=O | . | . | . | . | 99 | .
COC1=C[C@H](C(=O)N[C@H]2CCCC[C@@H]2NC(C)=O)[C@@]2(C)Cc3ccccc3[C@H]2CC1=O | / | . | / | / | / | .
CCOc1cc(/C=C(\C(=O)O)c2ccc(S(=O)(=O)N3CCCC3)s2)ccc1OC | . | . | . | . | . | .
O=C(Nc1ccc(F)cc1)OCc1cn(Cc2cc(F)cc(F)c2)nn1 | / | . | / | / | / | .
CSc1nc(N(C)CCO)c2sc3nc(-c4ccco4)c4c(c3c2n1)CCC4 | . | / | . | . | 98 | /
CCNC(=O)NC(=O)CSc1ccc2ccccc2c1 | . | . | . | . | 98 | .
CC(CCc1ccccc1)NC(=O)CN1CCOc2ccccc21 (stereo not given) | . | . | . | . | 98.5 | .
COc1ccc(CCNC(=O)CSc2cc(=O)[nH]c(N)n2)cc1OC | . | . | . | . | . | .
COc1ccc(CCNC(=O)CSc2nc(O)cc(=O)[nH]2)cc1OC | . | . | . | . | 94.8 | .
S=C(Nc1ccccc1)N1CCCN1c1ccccc1 | . | . | . | . | 87 | .
CCCn1nnnc1SCC(=O)NCc1cccs1 | . | . | . | 98 | . | .

Bioassay records deposited in PubChem by several laboratories.
